The results in this text go back to PubChem BioAssay (NCI).

The panel holds about 83,000 compounds, 20% with a hit somewhere; the sample as a whole holds those more often.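 96-well plates, one dose, 48 hours. Percent growth reported; active if below 10.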 A number with no mark means an inactive call. Active and inactive are the calls of the source.

The subject of this assay is NCI-H522 lung. Kind of assay: NCI-60 one-dose screen, 48 h (100 = growth as untreated, 0 = no growth, -100 = all killed). Particulars: 10 µM.
With `N=c1nc(N)ncn1-c1ccccc1`, the growth is 83.1%.
With `COc1ccc(-c2nnc(-c3c(-c4ccccc4)nc4ncccn34)o2)cc1OC` the figure was 94.2%; with `Nc1ncn([C@@H]2O[C@H](CO)[C@@H](O)[C@H]2O)c(=O)n1`, 4.49% (active); with `CCOC(=O)CCC(NC(=O)c1ccc(N)cc1)C(=O)OCC` (centres undefined), 80.5%.
The figure for `CC(=O)N(C)c1ccc(Nc2ccc(Nc3ccc(N(C)C(C)=O)cc3)c3c2C(=O)c2ccccc2C3=O)cc1` is 53.8%; for `COc1ccc(-c2nc3sccn3c2-c2nc3c([nH]2)C(=O)c2ccccc2C3=O)cc1` it is 96.8%.
With `COc1ccc2c(c1)C(=O)c1c-2c(OCCN(C)C)nc2cc(OC)c(OC)cc12` the figure was 42.1%.
On to `COc1cc(/C=C\c2cc(OC)c(OC)c(OC)c2)cc(NS(=O)(=O)c2ccc(Cl)cc2)c1OC`, for which the growth is -9.34% (active).
With `C=C(C(=O)c1ccccc1)C(NC(C)(C)C)c1ccccc1` (centres undefined) the figure was -83.9% (active); with `O=C1/C(=C/c2ccc(Cl)cc2)SC(=Nc2ccc(Cl)cc2)N1Cc1nc2ccccc2[nH]1`, 76.4%.
`CC12O[C@H](C[C@@H](OC(=O)c3ccccc3)[C@H]1O)n1c3ccccc3c3c4c(c5c6ccccc6n2c5c31)C(=O)NC4=O`: the growth is 66.7%.
`COc1ccc(Oc2nc(NC3CCCC3)nc(Sc3ccc(OC)cc3)n2)cc1`: the growth is 66.9%.
The figure for `COc1cc(-c2cc(/C=C/C(=O)c3ccc4c(c3)OCO4)[nH]n2)cc(OC)c1OC` is 57.4%; for `CCN(CC)CCOc1nc2cc(OC)c(OC)cc2c2c1-c1ccc(OC)cc1C2=O` it is 73.9%.
